Screening results as filed in PubChem BioAssay.
The sample as a whole holds a higher share of hits than the screen did.
Pf Dd2 growth – inhibitors of Plasmodium falciparum Dd2 growth; P. falciparum Dd2 growth, SYBR Green, 72 h; Potency, µM (titrated, usually from 28.9 µM), hits mostly inhibitors; hit rate 4.3% among 120,000; active = well fitted inhibition curve with a large enough effect; note: nearly all actives have a fitted effect of over 65% in size
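Readout: SYBR Green fluorescence, 485 nm excitation, 535 nm emission, after ~16 h lysis at 37C. Before that, Dd2-infected red cells (2.5% hematocrit) grew 72 h with compound, 29 uM top final concentration.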
A number is an active result; 0 = inactive; [ ] = another dose, or the depositor's remark.

SMILES	Pf Dd2 growth
CC[C@H]1CN(C(=O)Nc2ccccc2)CC[C@H]1CC(=O)N(C)CC#N	0
Cc1ccc(Cl)cc1NC(c1ccc(F)cc1)c1nnc(-c2ccccc2)o1 (stereo unspecified)	12.6µM
O=C(NC1CC1)c1cc2cccnn2n1	0
Cc1ccc(C(C)(C)C)c(OCC(=O)NCCc2nc3ccccc3[nH]2)c1	0
CCNC(=O)Nc1ccc2c(c1)CN(Cc1ccccc1OC)C(=O)C(C)O2 (stereo unspecified)	0
COC(=O)c1ccc(NC(=O)CSc2ccc(-c3sc(-c4ccccc4)nc3C)nn2)cc1	13µM
COc1cc(C2CC(=O)Nc3cc4c(cc32)OCCO4)cc(Br)c1OC (stereo unspecified)	1µM
CCOc1cccc(CC(=O)N2CCc3c([nH]c4ccccc34)C2c2ccc(Cl)cc2)c1OCC (stereo unspecified)	5.01µM
COCc1noc([C@@H]2CN(C(=O)c3cc4ccccc4[nH]3)C[C@H]2C(N)=O)n1	0
Cc1c(C(C)NC(=O)c2ccc(=O)[nH]c2)cnn1-c1cccc2ccccc12 (stereo unspecified)	0
COc1cc(NC(=O)NC[C@H]2O[C@@H](CO)[C@@H](O)[C@H]2N2CCN(c3ccccc3)CC2)cc(OC)c1	0
COCCCNC(=O)c1cn2ccnc(-c3ccc(OC)cc3)c2n1	0
COc1ccccc1CN1Cc2cc(NC(=O)Cc3ccc(F)cc3)ccc2OC(C)C1=O (stereo unspecified)	0
Cc1cccc(NC(=O)CSc2nc3ccc(NC(=O)CCc4ccccc4)cc3s2)c1	0
COc1ccc(NC(=O)N2CCc3c(C(=O)N(C)Cc4ccco4)cccc32)cc1	0
Cc1ccc(CN2CCCC3(CN[S+](=O)([O-])c4ccccc4N3)C2)cc1 (stereo unspecified)	0
O=C(O)c1ccc(C2CCCN(C(=O)c3cccc(N4CCOCC4)c3)C2)cc1 (stereo unspecified)	0
COc1ccc(NC(=O)c2ccc3c(=O)n4nc(Nc5ccccc5C)sc4nc3c2)cc1Cl	0
O=C(c1ccncc1)N1CCC(Oc2nccnc2N2CCOCC2)C1 (stereo unspecified)	0
CCn1cc(-c2ccc(Cl)cc2)cc1C(=O)NCc1ccncc1	0
O=c1oc2c(CN3CCN(CCO)CC3)c(O)ccc2cc1-c1ccccc1	0
Cc1ccc(-c2n[nH]c3c2C(c2cccs2)N(c2ccc(Cl)cc2)C3=O)cc1 (stereo unspecified)	11.2µM
Cc1ccc(S(=O)(=O)NC[C@H]2O[C@@H](CC(=O)NCCN3CCOCC3)[C@H](O)[C@@H]2O)cc1	0
O=C(c1ccn[nH]1)N1CCC(c2nc(CCOCC3CCOCC3)no2)C1 (stereo unspecified)	0
Cc1ccc(C)c(CN2C(=O)c3ccccc3S(=O)(=O)c3ccc(C(=O)N4CCN(c5ccccc5)CC4)cc32)c1	5.62µM
SMILES	Pf Dd2 growth
COc1ccccc1CNC(=O)c1cc2cn(C(C)C)cc2s1	0
Cc1cccc(C)c1-c1nc(C(=O)NCc2ccsc2)n2ccccc12	8.9µM
CS(=O)(=O)N1C[C@H]2CCN(Cc3c(F)cccc3F)C[C@H]21	0
CSc1ccc(C2c3c(-c4ccccc4O)n[nH]c3C(=O)N2Cc2ccncc2)cc1 (stereo unspecified)	13µM
O=C(NCC(O)c1ccccc1C(F)(F)F)c1cccc(-n2cnnc2)c1 (stereo unspecified)	0
CCc1ccc2oc(C(=O)NCC(c3ccc(OC)cc3)N3CCCCC3)c(C)c2c1 (stereo unspecified)	10µM
O=S(=O)(Cc1ccccc1F)N1CCC(C2CCNC2)CC1 (stereo unspecified)	0
Cc1ccc(C)c(CN2C(=O)c3ccccc3S(=O)c3ccc(C(=O)NCCc4ccc(Cl)cc4)cc32)c1 (stereo unspecified)	5µM
Cc1ccc(CN2C(=O)[C@@H]3C[C@@H](O)CN3C3(CN(CCC(C)C)C3)C2=O)o1	11µM
O=C(Cn1ncc2c3ccccc3n(Cc3ccccc3F)c2c1=O)NCCc1ccc(Cl)cc1	0
CCOc1ccc(NC(=O)Cn2ccn3nc(-c4ccc(F)cc4)c(CO)c3c2=O)cc1	0
Cc1ccccc1CN1C(=O)c2ccccc2Sc2ccc(C(=O)OCc3ccco3)cc21	8.9µM
CCC(=O)N1CCc2sc(C(=O)NCc3ccc(C)cc3)cc2C1	0
O=c1c2sc3ccccc3c2n(Cc2cccc(Cl)c2)c(=O)n1Cc1ccc(F)cc1	0
Cc1sc2ccn(C)c(=O)c2c1C(=O)N1CCN(c2ccc(Cl)cc2)CC1	0
CCOc1cc(CN2CCC(C(Cc3ccccc3F)N(C)C(=O)c3cccs3)CC2)ccc1O (stereo unspecified)	4µM
Fc1ccc(/C=C/CN2CCC(n3cc(C4CCCC4)nn3)CC2)cc1	0
O=C(NC1CCN(Cc2ccccc2)CC1)c1ccc(Cn2c(=O)c3ccccc3n(Cc3ccccc3)c2=O)cc1	0
O=C1O[C@@H]2CN(Cc3cnc[nH]3)C[C@@H]2N1CCc1ccc(F)cc1	0
COc1ccc(-c2c(C)c3cc(OC(=O)N4CCOCC4)ccc3oc2=O)cc1OC	0
COc1ccc(CC(=O)N2CC3CC(C2)[C@H]2CCCC(=O)N2C3)cc1Cl (stereo partly specified)	0
CSc1ccc(-c2nc3cc(C)ccn3c2Nc2ccc(C)cc2)cc1	0
Cc1ccc(Cn2cc(S(=O)(=O)c3cccc(Cl)c3)c(=O)c3cc(F)c(N4CCOCC4)cc32)cc1	0
COc1ccc(CCNC(=O)c2ccc3c(c2)N(Cc2cccc(Cl)c2)C(=O)CS3)cc1OC	0
COc1cccc([S+](=O)([O-])N2CCc3nc(C4CC4)nc(-c4ccc(Cl)cc4)c3C2)c1	0
SMILES	Pf Dd2 growth
O=C(c1ccccc1)N1Cc2ccccc2CC2(CCN(CC3CCNC3)C2)C1 (stereo unspecified)	0
CCOC(=O)c1ccc(N2C(=O)c3n[nH]c(C)c3C2c2ccc(C(C)(C)C)cc2)cc1 (stereo unspecified)	0
CCC(CC)NC(=O)c1cnc2cc(C)nn2c1	0
CC(NC(=O)c1ccccc1)c1nc2ccccc2n1Cc1ccc(Cl)cc1 (stereo unspecified)	0
Cn1nc(C(=O)N2CCC(Oc3ccc(-c4noc(C5CC5)n4)cc3)C2)c2ccccc21 (stereo unspecified)	0[5.79 µM]
O=C(CCc1nc2ccccc2s1)N1CCC(N2CC3CC(C2)[C@H]2CCCC(=O)N2C3)CC1 (stereo partly specified)	0
O=C(NCCc1cnccn1)[C@H]1CNC[C@@H](C(=O)N2CCOCC2)C1	0
O=C1NC(=NC2CCCC2)C2(CCN(Cc3ccccc3)C2)N1c1cc(F)cc(F)c1 (stereo unspecified)	1.4µM
Cc1ccc(C)c(Cn2c3ccccc3c3cnn(CC(=O)NCC(C)c4ccccc4)c(=O)c32)c1 (stereo unspecified)	0
O=C(CCC1CCN(S(=O)(=O)c2ccccc2F)CC1)NCc1ccncc1	0
Cc1ccc(C(=O)Nc2ccc3c(N4CCOCC4)ncnc3c2)cc1F	0
Cc1ccc(C2=NC3(CCN(C(=O)Cc4ccccc4C)CC3)ON2)cc1	0
O=C(COc1ccccc1)N1CCC2(CC1)CC(N(C(=O)c1ccccc1)C1CC1)CCO2 (stereo unspecified)	0
CNC(=O)N1C[C@@H](CN(C)C)[C@H](NS(=O)(=O)c2ccc3c(c2)CCC3)C1	0
